CHOP inhibitor: blocks CHOP induction under ER stress; CHO-K1 CHOP-promoter luciferase, tunicamycin-induced, 15-18 h; actives 3.8% (n = 220,000); AID 2732; inhibition, % at 10 µM;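 active = compounds that reduced the stress-induced luciferase reporter signal by more than about 70% of percent inhibition, limit read from the data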;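 note: 0% = tunicamycin plus vehicle and 100% = wells without tunicamycin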
KKLEB cytotox: reduces viability of KKLEB cystic fibrosis airway cells. KKLEB CF airway cells viability, ATPlite luminescence, overnight; stronger effect = lower value; cells stimulated with P. aeruginosa culture filtrate. activity change (cytotoxicity), % at 5 µM. actives 0.36% (n = 360,000);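 active = corrected activity change at or below -50% at 5 µM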
TRPM1 prom inh: MITF TRPM1 promoter inhibition in SK-MEL-5 cells; SK-MEL-5 TRPM1 promoter luciferase, 24 h; inhibition, % at 12.5 µM; actives 0.83% (n = 330,000);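 active = mean inhibition across replicates of 60% or more, whatever share of single replicates reaches that level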
HIF-2a inh: blocks HIF-2a reporter activity | 786-0 RCC cells HIF-2a reporter, luciferase luminescence, overnight | inhibition, % at 18.8 µM | actives 0.72% (n = 360,000);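 active = inhibition of the luminescence signal of 40% or more relative to plate controls, in a single-dose primary screen at 18.75 µM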
Peg3 promoter: inhibitors of Peg3 promoter; HeLa PEG-Prom luciferase reporter, luminescence, overnight; inhibition, % at 20 µM; actives 1.7% (n = 360,000); AID 588405;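 active = inhibition of at least 50% at 20 µM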
CF NFkB block: cystic fibrosis NF-kB activation inhibition; KKLEB NF-kB-GFP reporter, PAF-induced, GFP fluorescence overnight; inhibition, % at 5 µM; actives 0.86% (n = 360,000); AID 588850;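 active = at least 50% inhibition at 5 µM, scaled per plate between neutral and stimulator controls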;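 note: PAF is a Pseudomonas aeruginosa culture filtrate used as stimulus; plate controls were PAF-stimulated DMSO wells for no effect and unstimulated DMSO wells for full effect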
CF NFkB conf: CF NF-kB inhibition confirmation, single concentration. shares compounds with CF NFkB block. KKLEB CF airway cells, PAF-induced NF-kB-GFP fluorescence, overnight. inhibition, % at 5 µM. actives 64% (n = 1,300). AID 602472; in the data active = inhibition above about 40%;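 note: stimulus PAF is a Pseudomonas aeruginosa filtrate and not platelet activating factor; plate controls were DMSO wells with stimulus for no effect and unstimulated DMSO wells for full effect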
Mdm2-MdmX confirm: confirmation of inhibitors of human Mdm2/MdmX interaction, set 2. SaOS-2 split-luciferase Mdm2/MdmX complementation, luminescence. actives 99% (n = 740). inhibition, % at 8 µM. shares compounds with HIF-2a inh. AID 504601;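 active = mean inhibition of the luminescence signal across two replicates at or above 26 percent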
Target sequence (O15151 whole entry, looked up): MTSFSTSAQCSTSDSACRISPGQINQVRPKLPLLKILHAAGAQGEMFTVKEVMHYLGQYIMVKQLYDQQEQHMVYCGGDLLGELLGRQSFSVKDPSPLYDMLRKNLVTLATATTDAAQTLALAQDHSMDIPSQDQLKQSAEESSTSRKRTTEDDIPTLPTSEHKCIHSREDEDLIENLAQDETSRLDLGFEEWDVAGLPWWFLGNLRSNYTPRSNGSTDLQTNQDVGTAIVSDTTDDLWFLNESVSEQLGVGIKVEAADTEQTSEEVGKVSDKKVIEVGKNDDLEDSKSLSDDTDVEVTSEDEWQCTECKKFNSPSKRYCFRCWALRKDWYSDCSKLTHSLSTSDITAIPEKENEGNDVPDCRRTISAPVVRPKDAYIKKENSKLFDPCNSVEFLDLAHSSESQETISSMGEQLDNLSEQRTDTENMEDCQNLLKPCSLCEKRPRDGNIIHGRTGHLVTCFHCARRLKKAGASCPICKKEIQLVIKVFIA
Target sequence (Q00987 whole entry, looked up): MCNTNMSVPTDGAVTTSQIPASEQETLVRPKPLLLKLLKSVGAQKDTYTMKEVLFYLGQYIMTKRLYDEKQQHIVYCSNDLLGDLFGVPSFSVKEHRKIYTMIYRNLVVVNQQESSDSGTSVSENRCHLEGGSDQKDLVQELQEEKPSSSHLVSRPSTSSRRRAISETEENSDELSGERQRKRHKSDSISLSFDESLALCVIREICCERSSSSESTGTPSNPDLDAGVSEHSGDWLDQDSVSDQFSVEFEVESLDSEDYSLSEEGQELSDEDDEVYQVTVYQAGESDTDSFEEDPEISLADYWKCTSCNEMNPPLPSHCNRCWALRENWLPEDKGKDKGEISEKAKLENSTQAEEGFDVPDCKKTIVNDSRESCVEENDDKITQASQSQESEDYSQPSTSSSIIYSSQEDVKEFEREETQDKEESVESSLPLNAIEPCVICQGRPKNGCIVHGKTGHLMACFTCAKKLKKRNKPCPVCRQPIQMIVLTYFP
HIF-2a conf: confirmation of HIF-2a inhibitors. 786-0 RCC cells, HIF-2a luciferase reporter luminescence, overnight. actives 56% (n = 1,800). inhibition, % at 18.8 µM. shares compounds with HIF-2a inh;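 active = mean inhibition across four replicates of at least 40 percent at the single tested concentration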
HIF-1a counter: inhibits HIF-1a reporter, a counter-screen for HIF-2a inhibitors | shares compounds with HIF-2a inh | MiaPaCa-2 HIF-1a luciferase reporter, desferoxamine, overnight | inhibition, % at 18.8 µM | actives 72% (n = 1,800);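 active = mean inhibition of the reporter signal across four replicates at the single tested dose of 50% or more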
Numbers without * were called inactive; . = no result given. Only some compounds are listed: those with a hit (about 4.3% of all), similar ones and a draw of the others.

SMILES | CHOP inhibitor | KKLEB cytotox | TRPM1 prom inh | HIF-2a inh | Peg3 promoter | CF NFkB block | CF NFkB conf | HIF-2a conf | HIF-1a counter | others
COc1cccc(CN2CC(C(=O)NC3CCCCCC3)CCC2=O)c1 (stereo not given) | . | -7 | 6 | -2 | 26 | 13 | . | . | .
O=C(Nc1ccc(F)cc1)C(c1cc2ccccc2o1)N1CCN(CC(=O)N2CCCC2)CC1 (stereo not given) | . | . | . | -13 | . | . | . | . | .
COc1ccc(-c2cc(-c3nc4ccccn4c3NCc3ccccc3)ccc2OC)cc1 | . | -30 | 85* | -77 | 100* | 71* | 97* | . | . | Mdm2-MdmX confirm=102*
COc1cc(-c2nc(-c3ccc(NC(=O)c4ccc5c(c4)OCO5)cc3)no2)cc(OC)c1OC | 28 | -49 | -1 | -138 | -77 | 58* | 42* | . | . | Mdm2-MdmX confirm=88*
Cc1ccccc1-n1c(C)nnc1SCC(=O)N1CCc2ccccc2C1 | 36 | 4 | 1 | 14 | 18 | 15 | . | . | .
Cn1c(Sc2ccc(Cl)cc2)c(C=O)c2ccccc21 | 50 | -29 | 19 | 26 | 54* | 76* | 81* | . | . | Mdm2-MdmX confirm=92*
O=C(CSc1ccccn1)Nc1nonc1[N+](=O)[O-] | . | -15 | 86* | 47* | 104* | 88* | 1 | 23 | -34
Cc1ccc2c(c1)c(C)c(C)n2CC(O)CN1CCCCC1C (stereo not given) | 39 | -17 | 0 | 2 | -23 | 18 | . | . | .
CC(=O)c1ccc(-c2cnc3c(NC=O)cc(-c4ccc(C(=O)NC5CC5)cc4)cn23)cc1 | . | -30 | . | 39* | 63* | 56* | 61* | 37 | 94*
FC(F)(F)c1nnc2c(Sc3ccc(Cl)cc3)nc3ccccc3n12 | 71* | -17 | 78* | 41* | 67* | 104* | 101* | 10 | 46
COc1cc(C(=O)O/N=C2/C=CC(=O)C(C)=C2C)cc(OC)c1OC | 40 | 2 | 30 | 22 | -1 | 10 | . | . | .
O=C(/C(=C/c1ccc(Cl)cc1)c1nc2ccccc2[nH]1)c1ccccc1 | -48 | -82* | 84* | 91* | 108* | 89* | . | 43* | 105* | Mdm2-MdmX confirm=103*
CCOc1ccc2nc(C)cc(Nc3ccc4c(c3)OCCO4)c2c1 | -61 | -1 | 32 | 45* | 88* | -29 | . | -3 | 33
O=C1c2ccccc2C(O)(c2ncc[nH]2)N1CCc1ccccc1 (stereo not given) | 12 | 4 | -4 | -23 | 12 | 4 | . | . | .
CCN=C1SC(C(=O)Nc2cccc(Br)c2)CC(=O)N1CC (stereo not given) | 8 | 8 | -8 | 20 | 13 | 5 | . | . | .
CCC(OC(=O)c1ccc(S(C)(=O)=O)c([N+](=O)[O-])c1)C(=O)NC1C2CC3CC(C2)CC1C3 (stereo not given) | . | -74* | . | 81* | 96* | 104* | . | 18 | 105*
Cc1ccc(S(=O)(=O)N(C)c2ccc(C(=O)Nc3cccnc3)cc2)cc1 | . | 10 | -2 | 6 | 16 | 6 | . | . | .
COc1ccc2cc3c(N)nn(C(=O)c4ccc(F)cc4)c3nc2c1 | 67 | -4 | -9 | -1 | -21 | 63* | 72* | . | . | Mdm2-MdmX confirm=91*
O=C(Cn1ncc(Cl)c(Cl)c1=O)c1ccc2c(c1)OCCO2 | . | -38 | 50 | 81* | 90* | 79* | -2 | 40 | 103* | Mdm2-MdmX confirm=103*
CCOC(=O)C(=Cc1ccc(-n2cncn2)cc1)C(=O)OCC | 10 | -8 | 41 | 94* | 104* | 75* | 22 | 90* | 106*
O=C(NCCCN1CCCCCC1)c1ccc2c(Cl)c3c(nc2c1)CCCC3 | 58 | 6 | -2 | -8 | 14 | -6 | . | . | .
Cc1ccc(C(=O)OC(C)C(=O)c2cc(C)c(C)cc2C)o1 (stereo not given) | . | 13 | -16 | -42 | -30 | -29 | . | . | .
Cc1cc(Sc2nnc(N)s2)c2ccccc2n1 | -105 | -27 | 48 | 41* | 7 | 89* | -7 | 32 | 1
COC(=O)Nc1sc2c(c1C(=O)NCc1ccco1)CCCC2 | 29 | -6 | -5 | -8 | 3 | -10 | . | . | .
COc1ccc2c(c1)c1ncn(CCN3CCCCC3)c(=O)c1n2C | 43 | 5 | -19 | -20 | 14 | -10 | . | . | .
SMILES | CHOP inhibitor | KKLEB cytotox | TRPM1 prom inh | HIF-2a inh | Peg3 promoter | CF NFkB block | CF NFkB conf | HIF-2a conf | HIF-1a counter | others
CC(=O)Nc1ccc(OS(=O)(=O)c2ccc(C)cc2C)cc1 | -6 | -16 | -13 | 80* | 7 | 0 | . | 88* | 34
CC(=O)Nc1ccc(OS(=O)(=O)c2c(C)cc(C)cc2C)cc1 | 7 | -8 | -9 | 50* | 31 | 8 | . | 55* | 7
O=C(N/N=C/c1ccc([N+](=O)[O-])s1)c1ccccc1 | -11 | 40 | 105* | 51* | 1 | -35 | . | 49* | 67*
NC(=O)CC(NC(=O)Cc1cccc2ccccc12)c1ccc(NC2CCCC2)c([N+](=O)[O-])c1 (stereo not given) | . | -11 | -1 | -6 | -3 | 12 | . | . | .
Cc1cccc(C)c1NS(=O)(=O)c1ccc(-c2cnc(C3CC3)o2)cc1 | . | -31 | 74* | 47* | 19 | 65* | 73* | 35 | 51*
CC1=C(C(=O)Nc2ccccc2C(=O)N2CCN(c3ccccc3)CC2)SCCO1 | . | -8 | . | 18 | 20 | 12 | . | . | .
CN1C=CC(=C2C(=O)c3ccccc3C2=O)C=C1 | 17 | . | . | . | . | . | . | . | .
Cc1ccc(C(C)n2cc(C(=O)NCc3ccccn3)nn2)cc1 (stereo not given) | 30 | -6 | -7 | 15 | 1 | 23 | . | . | .
CCCCN(C)c1c(C)nc2ccc(C(=O)N(C)CCN(C)C)cn12 | . | 4 | . | 4 | -1 | -23 | . | . | .
COc1ccc(CNC(=O)N2[C@H]3CC[C@@H]2C=C(c2ccc(F)cc2OCc2ccccc2)C3)cc1OC | . | -13 | . | -5 | 40 | 3 | . | . | .
COC1=Nc2ccccc2/C=C\c2ccccc21 | . | -10 | . | 12 | 11 | 14 | . | . | .
CS(=O)(=O)c1ncc(Cl)c(C(=O)Nc2ccc(OC(F)F)cc2)n1 | . | -37 | 73* | 92* | 102* | 90* | 88* | 98* | 100* | Mdm2-MdmX confirm=103*
